The values below come from PubChem BioAssay (NCATS).

Inconclusive results are not listed. The source made the active and inactive calls. Unless noted, the call rests on the fitted dose curve.

Assay [1] in a line: qHTS for Inhibitors of the Functional Ribonucleoprotein Complex (vRNP) of Lassa (LASV) Arenavirus: LASV Primary Screen - GLuc reporter signal (AID 1347082; calls by dose curve; tested in HEK293 reporter line; further: on the % scale 0 is the no-effect control and ±100 the full control effect; nearly all actives have a fitted effect of over 60% in size).
Assay [2] in a line: qHTS for Inhibitors of the Functional Ribonucleoprotein Complex (vRNP) of Lassa (LASV) Arenavirus: Viability assay - alamar blue signal for LASV Primary Screen (AID 1347083; calls by dose curve; tested in HEK293 reporter line; further: on the % scale 0 is the no-effect control and ±100 the full control effect; nearly all actives have a fitted effect of over 80% in size). (In general: qHTS replaces the single test concentration by a dilution series.)
A short description of assay [3]: qHTS for Inhibitors of the Functional Ribonucleoprotein Complex (vRNP) of Lymphocytic Choriomeningitis Arenaviruses (LCMV): Viability assay - alamar blue signal for LCMV Primary Screen (AID 1347085; calls by dose curve; tested in HEK293 reporter line; further: on the % scale 0 is the no-effect control and ±100 the full control effect; nearly all actives have a fitted effect of over 80% in size).
Assay [4] addresses Nucleoprotein (Lymphocytic choriomeningitis virus (strain Armstrong)) (UniProt P09992). The assay can be described thus: qHTS for Inhibitors of the Functional Ribonucleoprotein Complex (vRNP) of Lymphocytic Choriomeningitis Arenaviruses (LCMV): LCMV Primary Screen - GLuc reporter signal (AID 1347086). Further: on the % scale 0 is the no-effect control and ±100 the full control effect; nearly all actives have a fitted effect of over 70% in size.
A short description of assay [5]: Primary qHTS for inhibitors of SARS-S pseudo-typed particle cell entry (AID 1479145). Further: nearly all actives have a fitted effect of over 45% in size. On activity change, negative = inhibition: on the % scale 0 is the no-effect control and ±100 the full control effect.
Assay [6] can be described thus: Primary qHTS for Huh7 cytotoxicity: counterscreen for inhibitors of MERS-S pseudotyped particle cell entry (AID 1479147). The following applies: outcome: dose series up to 57.1 µM unless noted.
Assay [7] is described as follows: Primary qHTS for inhibitors of MERS-S pseudo-typed particle cell entry (AID 1479149). Further: nearly all actives have a fitted effect of over 60% in size. On activity change, negative = inhibition: on the % scale 0 is the no-effect control and ±100 the full control effect.
A short description of assay [8]: Primary qHTS for Vero E6 cytotoxicity: counterscreen for inhibitors of SARS-S pseudo-typed particle cell entry (AID 1479150). The note with it: outcome: dose series up to 57.1 µM unless noted.
A short description of assay [9]: Cytotoxicity counterscreen for inhibitors of SARS-CoV-2 cell entry (AID 1645845). Further: nearly all actives have a fitted effect of over 50% in size. Further: potency means the concentration at half of the fitted maximal effect. Put shortly: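 HEK293-ACE2 cells (Expi293F stably expressing human ACE2) seeded overnight, then compound for 1 h plus 48 h at 37C. Viability as ATP content by luminescence; normalized to wells with cells and media-only wells.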
For orientation: Counterscreens check selectivity or assay interference.

A short description of assay [10]: Primary qHTS to identify inhibitors of SARS-CoV-2 cell entry (AID 1645846). Further: nearly all actives have a fitted effect of over 45% in size. The note with it: activity change, negative = inhibition: at 57.1 µM (top of the series) unless noted. Put shortly:
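Data are normalized to wells receiving SARS-CoV-2-S pseudoparticles and those given bald particles. Entry signal was luciferase luminescence in stable hACE2 Expi293F cells, 48 hr post-infection, after 1 hr compound pretreatment.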

Assay [11] can be described thus: VSVG counterscreen qHTS to identify inhibitors of SARS-CoV-2 cell entry (AID 1645847). Further: potency means the concentration at half of the fitted maximal effect; nearly all actives have a fitted effect of over 65% in size. In short, it runs like this: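 Counterscreen using VSV-G (not spike) pseudotyped MLV particles on ACE2-expressing Expi293F cells after 1 h compound preincubation; infection ran 48 h at 37 °C. Data normalized to VSV-G PP and bald-PP wells.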
The test system of the next assay is CRL-7250. Briefly: qHTS assay to identify novel small-molecules to repurpose for Merkel cell carcinoma treatment (AID 1296009; active means well fitted curve in the direction sought with a large enough effect; an effect the other way counts as inactive or inconclusive; further: nearly all actives have a fitted effect of over 60% in size). The note with it: MCC and control cell lines, CellTiter-Glo viability, 72 h; series mostly up to 92 µM. In short, it runs like this:
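Cells were treated for 72 hr at 37 degree celsius with compounds in 8- or 11-point dose response. Viability was read by CellTiter-Glo luminescence, normalized to no-cell (cytotoxicity) and DMSO controls.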

The nature of assay [12]: qHTS profiling of the MIPE4 collection as inhibitors of Plasmodium falciparum (3D7) proliferation (AID 743344; call rule not given here;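 further: scaled between DMSO vehicle wells and 0.29 µM artemisinin as full inhibition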). The following applies: P. falciparum 3D7 in erythrocytes, SYBR Green DNA fluorescence, 72 h; at 28.5 µM (top of the series) unless noted. Put shortly: (§1)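 Erythrocytes infected with P. falciparum (0.3% parasitemia, 2.5% hematocrit) incubated with compounds 72 h at 37 C, 5% CO2. Lysis with saponin/Triton buffer containing SYBR Green I, overnight at room temperature in the dark; DNA fluorescence (485/535 nm) normalised to 0.29 uM artemisinin and DMSO.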

Assay [13] is described as follows: qHTS profiling of the MIPE4 collection as inhibitors of Plasmodium falciparum (DD2) proliferation (AID 743345; call rule not given here). The following applies: P. falciparum Dd2 in erythrocytes, SYBR Green DNA, 72 h; at 28.5 µM (top of the series) unless noted. Put shortly: as §1
Assay [14] is described as follows: qHTS profiling of the MIPE4 collection as inhibitors of Plasmodium falciparum (DD2) proliferation (Rep 2) (AID 743346; call rule not given here). The following applies: P. falciparum Dd2 in erythrocytes, SYBR Green DNA, 72 h; at 28.5 µM (top of the series) unless noted. In short, it runs like this: as §1
A short description of assay [15]: Inducers of the Endoplasmic Reticulum Stress Response (ERSR) in human glioma: Validation (AID 504836; active means well fitted curve in the direction sought with a large enough effect; an effect the other way counts as inactive or inconclusive; further: 0% is about no effect). In short, it runs like this: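 Stably transfected U87-MG glioma cells carrying a GRP78-based luciferase sensor; 16 h compound incubation. Luminescence end-point read 10 min after Bright-Glo addition at room temperature.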

Chain of Nucleoprotein (Lymphocytic choriomeningitis virus (strain Armstrong)) (P09992 whole entry, looked up): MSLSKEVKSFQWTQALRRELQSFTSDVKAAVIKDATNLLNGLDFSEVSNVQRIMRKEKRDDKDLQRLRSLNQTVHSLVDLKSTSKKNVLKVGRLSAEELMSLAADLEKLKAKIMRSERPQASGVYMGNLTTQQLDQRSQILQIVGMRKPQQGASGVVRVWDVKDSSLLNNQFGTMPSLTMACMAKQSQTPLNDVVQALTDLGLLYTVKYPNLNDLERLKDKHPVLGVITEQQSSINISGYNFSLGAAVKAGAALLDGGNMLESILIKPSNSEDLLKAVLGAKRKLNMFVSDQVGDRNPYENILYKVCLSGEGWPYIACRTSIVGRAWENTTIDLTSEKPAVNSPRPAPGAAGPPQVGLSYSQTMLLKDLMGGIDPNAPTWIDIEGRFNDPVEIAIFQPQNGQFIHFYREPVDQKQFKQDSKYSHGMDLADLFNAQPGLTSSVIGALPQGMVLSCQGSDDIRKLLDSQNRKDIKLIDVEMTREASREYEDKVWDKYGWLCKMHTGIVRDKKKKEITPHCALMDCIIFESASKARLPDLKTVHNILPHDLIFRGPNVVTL

As to `C[C@@H]1CCO[C@H]2Cn3cc(C(=O)NCc4ccc(F)cc4F)c(=O)c(O)c3C(=O)N12`, the Potency result in assay [1], in assay [2], in assay [3], in assay [4], in assay [5] and in assay [7] was “inactive” throughout. The Potency result (in assay [9]; in the assay with CRL-7250) was “inactive” throughout. Besides, the molecule was called inactive in [6] and in assay [8]. In assay [10], the activity change, negative = inhibition was -84%. The Potency in [11] was 0.0076 µM (active).
Consider `C=CC1=C(C(=O)O)N2C(=O)[C@@H](NC(=O)C(=NO)c3csc(N)n3)[C@H]2SC1`, for which the Potency result (in assay [1]; in assay [2]; in assay [3]; in assay [4]; in the assay with CRL-7250) was “inactive” throughout.
Turning to `Cc1cnc(Nc2cccc(CN3CCOCC3)c2)nc1Nc1cccc(S(=O)(=O)NC(C)(C)C)c1`, the Potency entry (in [1]; in assay [2]; in [3]; in assay [4]; in [9]; in the assay on CRL-7250) was “inactive” throughout.
`COc1ccc(C2(C#N)CCC(C(=O)O)CC2)cc1OC1CCCC1` (stereo not drawn) gave a parasite growth, % of DMSO control in assay [12] of 91.7%. Also, in assay [13], the parasite growth remaining, % of DMSO control (lower = more inhibition) turned out to be 101%. The molecule further came in with a parasite growth, % of control (lower = inhibition) in assay [14] of 88.4%. The Potency result in [1], in assay [2], in assay [3], in [4], in assay [7] and in assay [9] was “inactive” each time. For the same molecule, the Potency entry (in assay [10]; in the assay on CRL-7250) was “inactive” each time. The result in assay [6] and in assay [8] was inactive. Further, the activity change, negative = inhibition in [10] is -18.7%.
As for `CNC[C@@H](O)[C@@H](O)[C@H](O)[C@H](O)CO`, the Potency result (in assay [1]; in assay [2]; in assay [3]; in [4]; in the assay on CRL-7250) was “inactive” throughout.
Regarding `Cc1cnc(-c2cc(N3CCN(C(=O)CCS(C)(=O)=O)CC3)ncc2Cl)c(C)c1`, the Potency result (in [1]; in [2]; in assay [3]; in assay [4]; in assay [9]; in the assay with CRL-7250) was “inactive” each time. Besides, in assay [10], the activity change, negative = inhibition was -19%.
Turning to `COC1=C(OC)C(=O)C(CC=C(C)CCC=C(C)CCC=C(C)CCC=C(C)CCC=C(C)CCC=C(C)CCC=C(C)CCC=C(C)CCC=C(C)CCC=C(C)C)=C(C)C1=O`, the Potency entry (in assay [1]; in assay [2]; in assay [3]; in [4]; in the assay with CRL-7250) was “inactive” throughout. In addition, the outcome in assay [5] was “inactive [at 5.34 µM]”; in [6], “inactive [at 5.34 µM]”; in assay [7] it was “inactive [at 5.34 µM]”; in [8] it was “inactive [at 5.34 µM]”; in [9], “inactive [at 5.25 µM]”; in assay [10], “inactive [at 5.25 µM]”.
`Clc1cccc(-n2nnnc2NCc2ccccc2Oc2ccccn2)c1Cl`: the Potency entry (in assay [1]; in assay [2]; in assay [3]; in assay [4]; with CRL-7250) was “inactive” each time.
For `CC(C)(C)[C@H](NC(=O)c1ccc(N)c(Cl)c1)C(=O)N1CCC[C@@H]1C(=O)N[C@H](C#N)CC(=O)O`, the activity change, negative = inhibition in assay [1] is -4.12% [at 5.82 µM] (inactive); in assay [4] it was 63.3% [at 5.82 µM] (inactive). For the same molecule, the activity change, negative = reduced viability in assay [2] was 2.61% [at 5.82 µM] (inactive). Besides, the activity change, negative = lower viability in [3] was 8.73% [at 5.82 µM] (inactive). In addition, in the assay on CRL-7250, the outcome is “inactive [at 4.96 µM]”.
On to `O=C(NC1CCOCC1)c1ccc(-c2cc(-c3cn[nH]c3-c3ccccn3)ccn2)cc1`, for which the Potency result (in assay [1]; in assay [2]; in [3]; in [4]; in assay [9]; in the assay with CRL-7250) was “inactive” throughout. Moreover, the activity change, negative = inhibition in assay [10] is -3.94%.
As to `Cc1ccc(C2=Nc3ccc(Cl)cc3OC2)cc1`, the Potency entry (in assay [1]; in assay [2]; in [3]; in [4]; in assay [9]; in the assay on CRL-7250) was “inactive” each time.
As to `COC(=O)[C@@H]1[C@H]2C[C@@H]3c4[nH]c5ccccc5c4CCN3C[C@@H]2CC[C@@H]1O`, the Potency entry (in [1]; in assay [2]; in [3]; in [4]; in the assay on CRL-7250) was “inactive” in each case.
For `OC(CCN1CCCCC1)(c1ccccc1)C1CCCCC1` (stereo not drawn), the result in assay [15], in [6] and in assay [8] was inactive. Further, the Potency result (in [1]; in [2]; in assay [3]; in assay [4]; in assay [9]; in the assay with CRL-7250) was “inactive” in each case.
For the molecule `O=C(O)CCC=CCC[C@@H]1[C@H](N2CCCCC2)[C@@H](O)C[C@@H]1OCc1ccc(-c2ccccc2)cc1`, the Potency entry in assay [1], in assay [2], in assay [3], in assay [4], in [7] and in assay [9] was “inactive” each time. In addition, the Potency result in the assay with CRL-7250 was “inactive”. For the same molecule, the outcome in [6] and in assay [8] was inactive.
For `Cc1ccc(Nc2cc(-c3cccc(N4C(=O)c5ccccc5C4=O)c3)ncn2)cc1NS(C)(=O)=O`, the Potency entry (in assay [1]; in [2]; in assay [3]; in [4]; in the assay with CRL-7250) was “inactive” throughout. In addition, in assay [9], the Potency was 31.6 µM (active).
Consider `COC(=O)N1CCN(Cc2cccc(NC(=O)Nc3ccc(C)nc3)c2F)CC1`, for which the Potency result (in assay [1]; in assay [2]; in assay [3]; in assay [4]; in assay [9]; in the assay with CRL-7250) was “inactive” each time.
